The values below come from the supplement of paper PMC10338343.

± gives the standard deviation.

For one assay, the system named is MILI (PIWIL2) piRISC loaded with piRNA #1 (26 nt). The assay is described as follows: pre-steady-state target cleavage rate (min^-1); guide: piRNA #1 5'p-UGAGGUAGUAGGUUGUAUAGUAUCCA; higher = faster piRNA-guided slicing of the target. The note with it: auxiliary factor: 500 nM mouse GTSF1. Summed up: (§1)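 Sequencing of uncleaved targets, normalised to depth and to weakly complementary targets, was the readout of this Cleave-'n-Seq assay. A transcribed, DNA-blocked target RNA library (0.1 nM) was mixed with 1 nM active affinity-purified piRISC carrying one synthetic guide, with or without 500 nM GTSF1 partner protein, in HEPES–potassium acetate buffer at 33 °C for 0–8 or 0–960 min. Three trials were pooled, k3 was capped at 0.0001 min^-1, and a burst-and-steady-state fit gave the pre-steady-state cleavage rate.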
Consider GGAGACCAUACUAUACGACCUACUACCUCA, for which the “pre-steady-state target cleavage rate” value came out at 0.0852 ± 0.016.

As for GGAGAGGAUACUAUACAACCUACUACUCA, the “pre-steady-state target cleavage rate” value was found to be 0.109 ± 0.017.

With GGAGACCUAAAUAUACAACCUACUACCUCA, the “pre-steady-state target cleavage rate” value is 0.0318 ± 0.0077.

The subject of a further assay is EfPiwi piRISC loaded with piRNA #1 (26 nt). The assay is described as follows: pre-steady-state target cleavage rate (min^-1); auxiliary factor: 500 nM Ephydatia muelleri Gtsf1; guide: piRNA #1 5'p-UGAGGUAGUAGGUUGUAUAGUAUCCA; MIWI and MILI are mouse PIWI proteins and EfPiwi is from a freshwater sponge; tags in brackets are library labels; higher = faster piRNA-guided slicing of the target.
Conditions: not given
The procedure, abridged: as §1
For the sequence GGAGACCAUACUAUACGACCUACUACCUCA, the “pre-steady-state target cleavage rate” value is 0.0094 ± 0.0037.

GGAGACCUAUGAUAUGUUCCUACUACUCUCA: the “pre-steady-state target cleavage rate” value was under 0.0001.

For GGAGACCUAUGAUAUGUUCCUACUCCCUCA, the “pre-steady-state target cleavage rate” value is under 0.0001.

For GGAGAGGAUACUAUACAACCUACUACUCA, the “pre-steady-state target cleavage rate” value was 0.00563 ± 0.0029.

For “GGAGAGGAUACUAUACAACCUACUUGGAGA [g7:g25:cont:t1A]”, the “pre-steady-state target cleavage rate” value was 0.00281 ± 0.0022.

With GGAGACGAUACUAUACAACCUAGUACGUCA, the “pre-steady-state target cleavage rate” value came to 0.00328 ± 0.0016.

Take GGAGACCUAUGUAUACAACCUACAUGCUCA: the “pre-steady-state target cleavage rate” value was under 0.0001.

Regarding GGAGACCUUACUAUACAACACUACUACCUCA, the “pre-steady-state target cleavage rate” value came out at 0.0118 ± 0.0053.

On to GGAGACGAUACUAUACAACCUUCUACGUCA, for which the “pre-steady-state target cleavage rate” value was 0.00448 ± 0.0019.

With GGAGACCUAUGAAUACAACCUACAUGCUCA, the “pre-steady-state target cleavage rate” value was under 0.0001.

GGAGAGGAUACUAAACAACCUAGUACCUCA: the “pre-steady-state target cleavage rate” value was 0.00257 ± 0.002.

For the sequence GGAGAGGAUAGUAUACAACCUACUUCCUCA, the “pre-steady-state target cleavage rate” value was 0.00319 ± 0.0018.

Turning to GGAGACCUUACUAUACAAGCCUACUACCUCA, the “pre-steady-state target cleavage rate” value was 0.00541 ± 0.0031.

GGAGACCUAAAUAUACAACCUACUACCUCA: the “pre-steady-state target cleavage rate” value was 0.0102 ± 0.0046.

With GGAGUGGAUACUAUACAACCUUCUAGCUCA, the “pre-steady-state target cleavage rate” value stood at 0.00376 ± 0.0018.

In the case of GGAGUGGAUACUAUACAAUCCUACUACCUCA, the “pre-steady-state target cleavage rate” value turned out to be 0.0124 ± 0.0065.

For the sequence GGAGUGGAUACAAUACAACCUACUACCUGA, the “pre-steady-state target cleavage rate” value turned out to be 0.00396 ± 0.0018.

For the sequence GGAGACCAUAUCUAUACAACCUACUACCUCA, the “pre-steady-state target cleavage rate” value stood at 0.124 ± 0.051.

For GGAGACCUAACUAUACACCUACUACCUCA, the “pre-steady-state target cleavage rate” value amounted to 0.00586 ± 0.0042.

For the sequence GGAGACCAAACUUUACAACCUACUACCUCA, the “pre-steady-state target cleavage rate” value was determined as 0.011 ± 0.0057.

Regarding GGAGACCUAUGAUAUCAACCAAGUACCUCA, the “pre-steady-state target cleavage rate” value was under 0.0001.

Turning to GGAGACGAUAGUAUACAACCUACUACGUCA, the “pre-steady-state target cleavage rate” value was found to be 0.0019 ± 0.0015.

Consider GGAGACGAUACUAUACAACCAACUAGCUCA, for which the “pre-steady-state target cleavage rate” value stood at 0.00457 ± 0.0027.

Consider GGAGACGAUACUAUACGAACCUACUACCUCA, for which the “pre-steady-state target cleavage rate” value came out at 0.00658 ± 0.0033.

In the case of GGAGACCUAACUAUGCAACCUACUACCUCA, the “pre-steady-state target cleavage rate” value was 0.00447 ± 0.0039.

Regarding GGAGACGAUACUAUACAACCUUGUACCUCA, the “pre-steady-state target cleavage rate” value was determined as 0.00308 ± 0.002.

With GGAGUGGAUACUAUACAACCUACUAGGUCA, the “pre-steady-state target cleavage rate” value came out at 0.00356 ± 0.002.

On to GGAGUGGAUACUAUACAACCUAGAACCUCA, for which the “pre-steady-state target cleavage rate” value is 0.00464 ± 0.0024.

As to GGAGACGAUACUAUACAACCUACUAGCUGA, the “pre-steady-state target cleavage rate” value worked out at 0.00481 ± 0.0027.

Consider GGAGACCAUACUAUACAACCCUACUACCUCA, for which the “pre-steady-state target cleavage rate” value was found to be 0.00693 ± 0.0035.

For GGAGACCUAAUAUACAACCUACUACCUCA, the “pre-steady-state target cleavage rate” value turned out to be 0.0061 ± 0.0043.

As to GGAGACGAUACUAUACAGACCUACUACCUCA, the “pre-steady-state target cleavage rate” value came out at 0.0101 ± 0.0034.

Turning to GGAGACGAUACUAUACAUACCUACUACCUCA, the “pre-steady-state target cleavage rate” value worked out at 0.00857 ± 0.0043.

Take GGAGACCUAACUAUACAACCACUACCUCA: the “pre-steady-state target cleavage rate” value turned out to be 0.00546 ± 0.0044.

On to GGAGUGGAUUCUAUACAACCUACUACCUGA, for which the “pre-steady-state target cleavage rate” value was 0.00261 ± 0.002.

For GGAGACGAUACUAUACAACCUUCUUCCUCA, the “pre-steady-state target cleavage rate” value was 0.0037 ± 0.0019.

As to GGAGUGGAUACUAUACAACCAUGUACCUCA, the “pre-steady-state target cleavage rate” value was determined as 0.00412 ± 0.0026.

Turning to GGAGACGUUACUAUACAACCUACUACCUCA, the “pre-steady-state target cleavage rate” value turned out to be 0.0209 ± 0.0092.

On to GGAGACCUAUCUAUACAACCUACUGCCUCA, for which the “pre-steady-state target cleavage rate” value was found to be 0.00997 ± 0.0044.

On to GGAGACCUAACUAUACAAGCCUACUACCUCA, for which the “pre-steady-state target cleavage rate” value came to 0.00432 ± 0.0033.
